This test concerns Plasmodium falciparum NF54 stage V gametocytes. The experiment in a line: viability index relative to DMSO control (fraction); higher = less gametocyte killing. Particulars: 2.5 µM, incubation time: 72 h. The essentials: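 Stage V gametocytes of P. falciparum NF54 were held in serum-free screening medium at 0.75% gametocytemia and 1.25% hematocrit, 10 µl per well of a 1,536-well plate, and exposed to compound at 2.5 µM for 72 hr at 37°C under low oxygen. A 3 µl mix of 2.5 µM MitoTracker Red CMXRos with 0.13% saponin was then added for one to two hours, after which one field per well was imaged and red particles of 20–70 µm2 were counted. The viability index equals this count divided by the plate mean from wells given solvent alone.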

Setting [1] is: library set: Broad Institute DOS.
Setting [2] is: library set: Broad Institute Blood Stage.

± gives the uncertainty stated by the source. The full ranking holds about 9,900 compounds; the median of “viability index relative to DMSO control” is about 1, and the lowest 2% start at about 0.85. The full list was thinned out, with the lowest values kept by preference.

The molecule `CCc1nc(N2[C@@H](C#N)[C@@H](c3ccccc3-c3ccccc3C)[C@@H]2CO)sc1C` had a viability index under setting [1] of 1.08 ± 0.12.

Under setting [1], `C[C@@H]1CN([C@@H](C)CO)C(=O)c2c(c3ccccc3n2C)-c2ccccc2CO[C@@H]1CN(C)C(=O)Nc1ccccc1C(F)(F)F` gave a viability index of 0.955 ± 0.039.

With `C[C@H](CO)N1C[C@H](C)[C@H](CN(C)Cc2ccc3c(c2)OCO3)Oc2ncc(-c3cccc(C(F)(F)F)c3)cc2C1=O`, the viability index under setting [1] is 0.976 ± 0.025.

Regarding `O=C(NC[C@@H]1[C@H](c2ccccc2)[C@H](CO)N1Cc1ccccn1)C1CCCC1`, the viability index under setting [1] turned out to be 0.684 ± 0.14.

In turn, `COc1ccc(NC(=O)N2CCCCN3[C@@H](CO)[C@@H](c4ccc(-c5ccccc5F)cc4)[C@@H]3C2)cc1` registered a viability index under setting [1] of 0.993 ± 0.011.

Molecule `C[C@@H]1CN([C@H](C)CO)C(=O)c2cc(NC(=O)CCC(F)(F)F)ccc2O[C@@H](C)CCCCO[C@H]1CN(C)C(=O)Nc1cccc2ccccc12` yielded a viability index under setting [1] of 1.08 ± 0.036.

Under setting [1], `CCCC#Cc1ccc2c(c1)O[C@@H](CN(C)Cc1ccccn1)[C@@H](C)CN([C@@H](C)CO)S2(=O)=O` gave a viability index of 0.884 ± 0.045.

In turn, `CC(C)(C)[S@](=O)N1Cc2cc(C(=O)NCc3ccccc3F)nc(-c3cccc(-c4cncnc4)c3)c2[C@@H]1CCO` gave a viability index under setting [1] of 0.89 ± 0.056.

Consider `CCS(=O)(=O)Nc1ccc2c(c1)C(=O)N(C)[C@@H]1CC[C@H](CC(=O)NC3CCCCC3)O[C@@H]1CO2`, for which the viability index under setting [1] was 0.905 ± 0.12.

For `C[C@@H]1CN([C@H](C)CO)C(=O)c2cc(NS(=O)(=O)c3cn(C)cn3)ccc2O[C@@H](C)CCCCO[C@@H]1CN(C)Cc1ccc2c(c1)OCO2`, the viability index under setting [1] stood at 1.15 ± 0.07.

`OC[C@H]1[C@@H](c2ccc(C#Cc3ccccc3F)cc2)[C@H]2CN(CC3CCOCC3)CCCCN21` yielded a viability index under setting [1] of 0.938 ± 0.011.

Consider `Cc1ccc(S(=O)(=O)N(C)C[C@H]2Oc3cc(C#CC4CCCC4)ccc3S(=O)(=O)N([C@@H](C)CO)C[C@H]2C)cc1`, for which, under setting [1], the viability index was 0.713 ± 0.03.

Regarding `C[C@@H]1CN([C@H](C)CO)C(=O)c2cccc(NC(=O)c3ccc(-c4nccs4)cc3)c2O[C@H]1CN(C)C(=O)Nc1ccc(C(F)(F)F)cc1`, the viability index under setting [1] was determined as 0.97 ± 0.025.

`COc1ccc2c3c([C@@H](CO)N(C[C@]33CCN(CC3)C(=O)c3ccccc3)C(=O)c3ccccc3)n(C)c2c1` had a viability index under setting [1] of 0.761 ± 0.011.

In turn, `COc1ccc(C#Cc2ccc([C@@H]3[C@@H](CO)N4CCCCN(C(=O)Nc5cccc(F)c5)C[C@H]34)cc2)cc1` gave a viability index under setting [2] of 0.654 ± 0.049.

Under setting [1], `O=C(Nc1cccc(F)c1)N1CCCCN2[C@@H](CO)[C@H](c3ccc(C#Cc4cccnc4)cc3)[C@@H]2C1` yielded a viability index of 1.05 ± 0.075.

Turning to `C[C@H]1CN([C@@H](C)CO)C(=O)c2cc(N(C)C)ccc2O[C@@H]1CN(C)CC1CCCCC1`, under setting [1], the viability index turned out to be 1.01 ± 0.12.

Under setting [2], `C[C@H]1CN([C@@H](C)CO)C(=O)c2cc(/C=C/c3ccccc3)cnc2O[C@@H]1CN(C)C(=O)C1CCCCC1` had a viability index of 0.643 ± 0.072.

Under setting [1], `COc1ccc2c3c([nH]c2c1)[C@@H](CO)N(C[C@]31CCN(CC1)C(=O)Nc1ccc(F)cc1F)C(C)=O` showed a viability index of 1.07 ± 0.056.

As to `O=C(Nc1ccccc1)N1C[C@@H]2N[C@H](C1)[C@H]2c1ccc(-c2ccccc2F)cc1`, the viability index under setting [1] stood at 1.1 ± 0.05.

`O=C(Cc1cccnc1)N1CC(=O)N2[C@H](CO)[C@@H](c3ccc(C#CC4CCCCC4)cc3)[C@H]2C1` returned a viability index under setting [1] of 1.04 ± 0.06.

Consider `O=C(c1ccccc1)N1CC(=O)N2[C@H](CO)[C@H](c3ccc(-c4ccccc4)cc3)[C@@H]2C1`, for which the viability index under setting [1] was 1.02 ± 0.066.

Under setting [1], `O=C(c1ccncc1)N1CC2(C1)[C@H](c1ccccc1)[C@@H](CO)N2CC1CC1` came in with a viability index of 1.08 ± 0.016.

Regarding `N#C[C@H]1[C@@H](c2ccccc2-c2ccccc2F)[C@@H](CO)N1C(=O)c1cccc(F)c1`, the viability index under setting [1] came out at 1.16 ± 0.25.

Consider `COCC#Cc1ccc([C@@H]2[C@@H](CO)N3CCCCN(C(=O)NC4CCCC4)C[C@@H]23)cc1`, for which the viability index under setting [1] came out at 1.01 ± 0.02.

Under setting [1], `C[C@@H]1CN([C@H](C)CO)C(=O)c2cccc(NC(=O)NC3CCCCC3)c2O[C@@H]1CN(C)Cc1ccc(C(F)(F)F)cc1` showed a viability index of 0.977 ± 0.071.

On to `N#Cc1cccc(-c2ccc([C@H]3[C@@H]4CN(C(=O)c5ccc6c(c5)OCO6)C[C@H]3N4)cc2)c1`, for which, under setting [1], the viability index was 1.09 ± 0.072.

As to `C/C=C/c1ccc([C@H]2[C@H]3CN(S(=O)(=O)c4ccccc4)CC(=O)N3[C@H]2CO)cc1`, the viability index under setting [1] was found to be 1.03 ± 0.034.

Take `COc1ccc(NC(=O)N2CCCCN3[C@H](C2)[C@@H](c2ccc(-c4ccccc4F)cc2)[C@@H]3CO)cc1`: the viability index under setting [1] turned out to be 0.981 ± 0.042.

With `O=C(Nc1cc(F)ccc1F)N1CCCCN2[C@H](CO)[C@H](c3ccc(C4=CCCCC4)cc3)[C@@H]2C1`, the viability index under setting [1] turned out to be 0.935 ± 0.14.

For `CC(C)CC#Cc1ccc([C@H]2[C@H](CO)N3CCCCN(C(=O)Nc4ccccc4)C[C@@H]23)cc1`, the viability index under setting [1] was 0.935 ± 0.034.

Regarding `CCCN(C)C[C@@H]1OCCCC[C@H](C)Oc2ccc(NC(=O)CCCN(C)C)cc2C(=O)N([C@@H](C)CO)C[C@@H]1C`, the viability index under setting [1] is 1.1 ± 0.14.

The values above are taken from the supplement of paper PMC4723716.
